According to PubChem BioAssay (NCATS):
Results filed as inconclusive are left out. Activity calls are given as the source filed them. Calls come from the whole dose curve; as a rule, active = well fitted curve in the direction sought with a large enough effect; inconclusive = small, poorly fitted or top-dose-only effect, or another doubt; inactive = no such curve, though single readings can be large or run the other way.

Test: qHTS Assay for Identifying Gametocytocidal Compounds (AID 743244);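 note: actives lower the fluorescent signal which means gametocytes are killed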
Conditions: P. falciparum 3D7 stage III-V gametocytes, alamarBlue, 72 h; max response: stronger effect = lower value
Procedure, shortened: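 Fluorescence at Ex 525/Em 598 nm, recorded 24 h after alamarBlue addition, reports residual metabolic activity of 3D7 gametocytes (stages III–V) following 72 h compound exposure at 37 °C, 5% CO2.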
% is set by controls: 0 for no effect and ±100 for the full control effect.

| SMILES | max response |
| --- | --- |
| CCOc1cc(NC(C)=O)ccc1C(=O)OC | 7.76% (inactive) |
| Cc1[nH]c(C)c(Cl)c(=O)c1Cl | -2.25% (inactive) |
| COc1cc(C(=O)NCCCCCC(=O)O)cc(OC)c1OC | 4.11% (inactive) |
| C=CCOc1ccccc1OCC(O)CNC(C)C (stereo unspecified) | 5.69% (inactive) |
| C1CCN2C[C@@H]3C[C@@H](CN4CCCC[C@@H]34)[C@H]2C1 | 2.03% (inactive) |
| COCC(=O)Nc1c(I)c(C(=O)NCC(O)CO)c(I)c(C(=O)N(C)CC(O)CO)c1I (stereo unspecified) | 10.5% (inactive) |
| O=C(O)c1ccc(OCCCOc2ccc(C(=O)O)cc2)cc1 | 1.74% (inactive) |
| CC1(C)S[C@@H]2[C@H](NC(=O)C(C(=O)O)c3ccccc3)C(=O)N2[C@H]1C(=O)O (stereo partly specified) | -0.734% (inactive) |
| NCc1ccc(S(N)(=O)=O)cc1 | -0.707% (inactive) |
| Cc1c(C)c2c(c(C)c1OC(=O)c1cccnc1)CC[C@@](C)(CCC[C@H](C)CCC[C@H](C)CCCC(C)C)O2 | 6.89% (inactive) |
| CCCCCCCCCCCCCCCCC(C(=O)O)C(O)(CC(=O)O)C(=O)O (stereo unspecified) | 6.09% (inactive) |
| O=C1c2ccccc2C(=O)C1c1ccc(Br)cc1 | -7.34% (inactive) |
| NC(N)=NCCN1CCCCCCC1 | 21% (inactive) |
| O=C(NCN1CCOCC1)c1cnccn1 | -4.94% (inactive) |
| O=C(O)c1ccccc1OP(=O)(O)O | -5.84% (inactive) |
| CC(=O)OCC(=O)[C@@]1(O)CC[C@H]2[C@@H]3CCC4=CC(=O)C=C[C@]4(C)[C@@]3(F)[C@@H](O)C[C@@]21C | 18.9% (inactive) |
